# According to PubChem BioAssay (NCI):
# The panel holds about 83,000 compounds, 20% with a hit somewhere; the sample as a whole holds those more often.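 Method: cells in 96-well plates; compound added at one concentration; 48 h incubation; percent growth measured; values under 10 scored active.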 Values without a mark were called inactive. The source made the active and inactive calls.
# Test system: SNB-75 CNS
# Assay: NCI-60 one-dose screen, 48 h (100 = growth as untreated, 0 = no growth, -100 = all killed)
# Settings: 10 µM
row,Compound,growth
1,COCCCC/C(=N\OCCN)c1ccc(C(F)(F)F)cc1,79.9%
2,Cc1ccccc1N=C(c1ccccc1)C1C(=O)c2ccccc2C1=O,90%
3,O=C(O)C(c1ccccc1)C(O)c1ccccc1 (stereo not drawn),96.6%
4,CC(C)(C)c1cc(O)c(C(C)(C)C)cc1O,92.7%
5,O=C(CCNNC(=O)c1ccncc1)NCc1ccccc1,89.4%
6,CCCNc1ccc(C2=NCCCN2)cc1,84.2%
7,O=[N+]([O-])c1ccc(O)c(S(=O)(=O)O)c1,98.6%
8,O=C(O)c1cccc([N+](=O)[O-])c1O,96.1%
9,O=[N+]([O-])c1ccc(N=Nc2ccccc2)cc1,88.5%
10,CCn1c(=O)n(C)c2c(=O)n(C)c(=O)n(C)c21,97.1%
11,CCCCCCCCCCCCCCCCC1CC(=O)OC1=O (stereo not drawn),101%
12,O=C1c2ccccc2C(=O)N1OCc1ccccc1,83.6%
13,C[C@@H](c1ccccc1)[C@@H](C(=O)O)c1ccccc1,88.4%
14,CC(=O)C1CCCCC1,87.1%
15,Nc1ccc(CC(=O)O)c(N)c1,93.1%
16,CN(C)c1ccc(CNC(C(=O)c2ccccc2)c2ccccc2)cc1 (stereo not drawn),90.4%
17,CC(C)COC(=O)COC(=O)OCCOCCOC(=O)OCC(=O)OCC(C)C,102%
18,S=C(Nc1ccccc1)N1CCCCC1,99.5%

row,Compound,growth
1,O=C(O)CCCc1ccccc1,99.9%
2,COc1cc(OC)c2ccc(=O)oc2c1,85.3%
3,Cc1cc(=O)[nH]c(NN=C2CCCC2)n1,89.1%
4,Nc1ccc(C(=O)c2ccc(N)c(Br)c2)cc1Br,-5.35% (active)
5,CCCC(=O)c1cc(C)ccc1OC,94.9%
6,Nc1ccc(NC(=O)c2cccc(N)c2)cc1,91.3%
7,O=C(N/N=C/c1ccccc1O)Nc1nn[nH]n1,85.7%
8,CCOC(=O)/C(C#N)=C/c1cccc(C)c1,80.8%
9,c1ccc(/C(=N\N=C(/c2ccccc2)c2cccs2)c2cccs2)cc1,89%
10,Nc1ccccc1C(=O)Nc1ccc(Cl)cc1Cl,67.7%
11,CC1=CC(=O)c2ccccc2C1=O,90.9%
12,COC(=O)Nc1nc2ccc(C(=O)c3cccs3)cc2[nH]1,32.8%
13,CCOC(=O)C(C#N)Cc1ccccc1 (stereo not drawn),99.1%
14,Cc1nc2ccccc2c2nnc(SCC(=O)N(Cc3ccccc3)c3ccccc3)n12,90.4%
15,CC1=C(/C=C/C(C)=C/C=C/C(C)=C/CO)C(C)(C)CCC1,95.3%
16,CC(=O)Nc1cccc(Cl)c1C,87.1%
17,COc1cc([C@@H]2c3cc4c(cc3[C@H](O)[C@H]3COC(=O)[C@H]23)OCO4)cc(OC)c1OC,30.6%
18,CC1CCC(C(=O)O)N1 (stereo not drawn),83.3%

# Test system: SNB-19 CNS
# Assay: as above
# Settings: 10 µM
row,Compound,growth
1,COCCCC/C(=N\OCCN)c1ccc(C(F)(F)F)cc1,100%
2,Cc1ccccc1N=C(c1ccccc1)C1C(=O)c2ccccc2C1=O,97.1%
3,O=C(O)C(c1ccccc1)C(O)c1ccccc1 (stereo not drawn),103%
4,CC(C)(C)c1cc(O)c(C(C)(C)C)cc1O,49.2%
5,O=C(CCNNC(=O)c1ccncc1)NCc1ccccc1,98.1%
6,CCCNc1ccc(C2=NCCCN2)cc1,102%
7,O=[N+]([O-])c1ccc(O)c(S(=O)(=O)O)c1,105%
8,O=C(O)c1cccc([N+](=O)[O-])c1O,99.1%
9,C/C=C/CC(C)C(O)C1C(=O)NC(CC)C(=O)N(C)CC(=O)N(C)C(CC(C)C)C(=O)NC(C(C)C)C(=O)N(C)C(CC(C)C)C(=O)NC(C)C(=O)NC(C)C(=O)N(C)C(CC(C)C)C(=O)N(C)C(CC(C)C)C(=O)N(C)C(C(C)C)C(=O)N1C (stereo not drawn),41.7%
10,O=[N+]([O-])c1ccc(N=Nc2ccccc2)cc1,96.7%
11,O=C(CC(=O)c1ccccc1O)c1ccccc1,86.9%
12,CCn1c(=O)n(C)c2c(=O)n(C)c(=O)n(C)c21,102%
13,CCCCCCCCCCCCCCCCC1CC(=O)OC1=O (stereo not drawn),105%
14,O=C1c2ccccc2C(=O)N1OCc1ccccc1,112%
15,C[C@@H](c1ccccc1)[C@@H](C(=O)O)c1ccccc1,92.4%
16,CC(=O)C1CCCCC1,100%
17,Nc1ccc(CC(=O)O)c(N)c1,97%
18,CN(C)c1ccc(CNC(C(=O)c2ccccc2)c2ccccc2)cc1 (stereo not drawn),107%
19,CC(C)COC(=O)COC(=O)OCCOCCOC(=O)OCC(=O)OCC(C)C,101%

row,Compound,growth
1,S=C(Nc1ccccc1)N1CCCCC1,111%
2,O=C(O)CCCc1ccccc1,105%
3,COc1cc(OC)c2ccc(=O)oc2c1,99%
4,Cc1cc(=O)[nH]c(NN=C2CCCC2)n1,108%
5,Nc1ccc(C(=O)c2ccc(N)c(Br)c2)cc1Br,33.4%
6,CCCC(=O)c1cc(C)ccc1OC,114%
7,Nc1ccc(NC(=O)c2cccc(N)c2)cc1,94.8%
8,O=C(N/N=C/c1ccccc1O)Nc1nn[nH]n1,97.4%
9,CCOC(=O)/C(C#N)=C/c1cccc(C)c1,94.8%
10,Nc1ccccc1C(=O)Nc1ccc(Cl)cc1Cl,96.1%
11,CC1=CC(=O)c2ccccc2C1=O,101%
12,COC(=O)Nc1nc2ccc(C(=O)c3cccs3)cc2[nH]1,29.9%
13,CCOC(=O)C(C#N)Cc1ccccc1 (stereo not drawn),100%
14,Cc1nc2ccccc2c2nnc(SCC(=O)N(Cc3ccccc3)c3ccccc3)n12,102%
15,CC1=C(/C=C/C(C)=C/C=C/C(C)=C/CO)C(C)(C)CCC1,95.7%
16,CC(=O)Nc1cccc(Cl)c1C,107%
17,COc1cc([C@@H]2c3cc4c(cc3[C@H](O)[C@H]3COC(=O)[C@H]23)OCO4)cc(OC)c1OC,34.7%
18,CC1CCC(C(=O)O)N1 (stereo not drawn),102%
